In the library only some 1.8% were active in any assay of this set; here they are far more common.
Exocytosis inh: blocks lytic granule exocytosis; 0.66% of 360,000 active; TALL-104 LAMP-1 surface exposure, flow cytometry; cells stimulated with thapsigargin and PMA; inhibition, % at 10 µM; AID 651702;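 active = inhibition above about 55%, limit read from the data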
Myeloid diff MLP: promotes myeloid progenitor differentiation | ER-HoxA9 myeloid progenitors, lysozyme-GFP differentiation, flow cytometry | 1% of 360,000 active | calls only at 10 µM | AID 624256;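 active = normalized GFP-positive differentiation at or above the plate's own cutoff, the solvent-only control mean plus 3 SD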;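 note: cells exposed to compound for four days before flow analysis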
ABCB6 inh MLPCN: inhibitors of human ABC transporter ABCB6; AID 602162; 0.19% of 360,000 active; K562-ABCB6 porphyrin accumulation, flow cytometry, 1 h; active compounds read low; Q9NP58; fluorescence ratio to DMSO, % at 10 µM;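 active = fluorescence ratio to DMSO below 75%, the collection mean minus 3 SD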;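 note: signal is porphyrin accumulated inside mitochondria; 100% equals median channel fluorescence of DMSO control wells; lower ratio means ABCB6 inhibition with less porphyrin fluorescence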
Target sequence (Q9NP58 whole entry, looked up): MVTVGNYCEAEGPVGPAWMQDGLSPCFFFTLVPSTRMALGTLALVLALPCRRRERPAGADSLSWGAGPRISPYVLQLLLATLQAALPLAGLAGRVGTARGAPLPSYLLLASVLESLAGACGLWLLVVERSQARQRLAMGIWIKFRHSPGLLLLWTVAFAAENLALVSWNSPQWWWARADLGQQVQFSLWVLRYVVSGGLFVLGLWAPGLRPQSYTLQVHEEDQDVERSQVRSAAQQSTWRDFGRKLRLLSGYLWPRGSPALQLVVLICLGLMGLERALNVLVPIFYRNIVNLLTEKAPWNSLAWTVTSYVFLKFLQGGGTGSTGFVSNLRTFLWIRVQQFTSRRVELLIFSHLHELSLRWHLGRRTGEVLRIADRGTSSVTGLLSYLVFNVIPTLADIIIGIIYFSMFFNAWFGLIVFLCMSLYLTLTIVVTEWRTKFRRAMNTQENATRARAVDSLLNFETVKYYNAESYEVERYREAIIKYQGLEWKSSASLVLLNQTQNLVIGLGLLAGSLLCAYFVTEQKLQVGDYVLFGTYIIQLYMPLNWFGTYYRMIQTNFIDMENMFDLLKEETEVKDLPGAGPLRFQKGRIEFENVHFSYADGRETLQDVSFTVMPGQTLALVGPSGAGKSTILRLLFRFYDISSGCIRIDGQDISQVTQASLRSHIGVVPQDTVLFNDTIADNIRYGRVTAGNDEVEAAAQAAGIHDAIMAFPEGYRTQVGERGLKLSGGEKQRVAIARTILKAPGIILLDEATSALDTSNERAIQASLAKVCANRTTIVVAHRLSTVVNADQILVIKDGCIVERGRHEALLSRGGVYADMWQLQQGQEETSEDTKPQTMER
The depositor's hits bear a star.

What do the screens show for `O=[N+]([O-])c1cccn2cc(-c3ccc(Br)cc3)nc12`?
Exocytosis inh: 0; Myeloid diff MLP: active; ABCB6 inh MLPCN: 95

What do the screens show for `CCCCCCC(=O)N(O)C1CC(=O)N(c2ccc(C)cc2)C1=O` (centres undefined)?
Exocytosis inh: 24; Myeloid diff MLP: inactive; ABCB6 inh MLPCN: 99

What do the screens show for `O=C1NC(c2ccc(Cl)c([N+](=O)[O-])c2)Nc2ccccc21` (centres undefined)?
Exocytosis inh: -4; Myeloid diff MLP: inactive; ABCB6 inh MLPCN: 98

What do the screens show for `Cc1c(Cl)cccc1NC(=O)Cc1ccc([N+](=O)[O-])cc1`?
Exocytosis inh: -4; Myeloid diff MLP: inactive; ABCB6 inh MLPCN: 107

What do the screens show for `COc1cccc(C(=O)NNC(=O)Cc2ccc([N+](=O)[O-])cc2)c1`?
Exocytosis inh: -3; Myeloid diff MLP: inactive; ABCB6 inh MLPCN: 94

What do the screens show for `COc1ccc(N2CCN(Cc3nc4c(c(=O)[nH]c(=O)n4C)n3CCCc3ccccc3)CC2)cc1`?
Exocytosis inh: -3; Myeloid diff MLP: inactive; ABCB6 inh MLPCN: 98

How did CSc1nsc(SCC(=O)Nc2cccc(C(=O)O)c2)n1 do in these assays?
Exocytosis inh: -14; Myeloid diff MLP: inactive; ABCB6 inh MLPCN: 102

How did COc1ccc(-c2csc(C(O)c3ccc(F)c(OC)c3)n2)cn1 (centres undefined) do in these assays?
Exocytosis inh: 3; ABCB6 inh MLPCN: 96

Results for COCOCCn1cc(CN2CCS(=O)(=O)N(Cc3ccc(-c4ccc(Cl)nc4)cc3)C(C(C)C)C2=O)nn1 (centres undefined) ?
Exocytosis inh: -8; Myeloid diff MLP: inactive; ABCB6 inh MLPCN: 93

How did Cc1ccc(NC(=O)CSc2nccn2C)cc1S(=O)(=O)N1CCOCC1 do in these assays?
Exocytosis inh: 0; Myeloid diff MLP: inactive; ABCB6 inh MLPCN: 101

Results for CCN1C(=O)/C(=C/C=C2/Sc3ccccc3N2CCO)SC1=S ?
Exocytosis inh: -1; Myeloid diff MLP: inactive; ABCB6 inh MLPCN: 290

How did COc1ccccc1NC(=O)CN(c1ccccc1)S(=O)(=O)c1ccccc1 do in these assays?
Exocytosis inh: 23; Myeloid diff MLP: inactive; ABCB6 inh MLPCN: 97

Results for CCOc1ccc(/C=C/[N+](=O)[O-])c2ccccc12 ?
Exocytosis inh: 102*; Myeloid diff MLP: inactive; ABCB6 inh MLPCN: 106

Results for COCc1c(C(=O)N/N=C(/C)c2ccc(OCc3ccccc3)cc2)nnn1-c1nonc1N ?
Exocytosis inh: -3; Myeloid diff MLP: inactive; ABCB6 inh MLPCN: 101

Results for CN1/C(=C\C=N\NC(=O)c2ccc(O)cc2)C(C)(C)c2ccccc21 ?
Exocytosis inh: 4; Myeloid diff MLP: active; ABCB6 inh MLPCN: 308

Results for CCOc1ccc(CCNC(=O)c2cccc(-n3cnnn3)c2)cc1OCC ?
Exocytosis inh: 5; Myeloid diff MLP: inactive; ABCB6 inh MLPCN: 93

What do the screens show for `O=C(c1ccco1)N1CCN(Cc2nnc(-c3cccc(Cl)c3)o2)CC1`?
Exocytosis inh: 4; Myeloid diff MLP: inactive; ABCB6 inh MLPCN: 100

Results for CC(C)c1ccc(NC2CCCN(C(=O)CN3CCCC3=O)C2)cc1 (centres undefined) ?
Exocytosis inh: 0; Myeloid diff MLP: inactive; ABCB6 inh MLPCN: 99

What do the screens show for `COc1ccc(CCNS(=O)(=O)c2cn(C)cn2)cc1OC`?
Exocytosis inh: -1; Myeloid diff MLP: active; ABCB6 inh MLPCN: 92

What do the screens show for `COc1ccc(C(=O)NCC(C)(C)N2CCOCC2)cc1S(=O)(=O)N1CCCC1`?
Exocytosis inh: -4; Myeloid diff MLP: inactive; ABCB6 inh MLPCN: 101

How did CC(CC(=O)NCc1ccc(Cl)cc1)S(=O)(=O)c1ccc2c(c1)NC(=O)CO2 (centres undefined) do in these assays?
Exocytosis inh: -2; Myeloid diff MLP: inactive; ABCB6 inh MLPCN: 95

How did CCN1CCN(C2=CC3=CC(=C(C#N)C#N)CCC3CC2)CC1 (centres undefined) do in these assays?
Exocytosis inh: 8; Myeloid diff MLP: active; ABCB6 inh MLPCN: 264

Results for Cc1cc(OCC(=O)Nc2ccc(CN3CCOCC3)cc2)c2c(C)c(C)c(=O)oc2c1 ?
Exocytosis inh: 1; Myeloid diff MLP: inactive; ABCB6 inh MLPCN: 111

How did CCC1CN(S(=O)(=O)c2cc(-c3cc(C)no3)ccc2OC)c2cc(C)ccc2O1 (centres undefined) do in these assays?
Exocytosis inh: 70*; Myeloid diff MLP: inactive; ABCB6 inh MLPCN: 96

How did CCc1nnc(NC(=O)CSc2nnc3scc(-c4ccc(C)cc4)n23)s1 do in these assays?
Exocytosis inh: 3; Myeloid diff MLP: inactive; ABCB6 inh MLPCN: 102

Results for COc1cc(CNC(C)C23CC4CC(CC(C4)C2)C3)ccc1OCC(=O)NC(C)(C)C (centres undefined) ?
Exocytosis inh: 20; Myeloid diff MLP: inactive; ABCB6 inh MLPCN: 100

How did O=C(c1ccco1)N1CCN(c2ncnc3scc(-c4ccccc4)c23)CC1 do in these assays?
Exocytosis inh: 11; Myeloid diff MLP: inactive; ABCB6 inh MLPCN: 93

What do the screens show for `CC1C(=O)NN=C1C(=O)N/N=C\C(Br)=C\c1ccccc1` (centres undefined)?
Exocytosis inh: 1; Myeloid diff MLP: active; ABCB6 inh MLPCN: 98

What do the screens show for `Cc1cccc(NC(=O)c2ccc([N+](=O)[O-])o2)c1C`?
Exocytosis inh: -4; Myeloid diff MLP: active; ABCB6 inh MLPCN: 98

Results for N#C/C(=C\c1ccc([N+](=O)[O-])o1)C(=O)Nc1ccc(F)cc1 ?
Exocytosis inh: 86*; Myeloid diff MLP: inconclusive; ABCB6 inh MLPCN: 147

How did O=C(NCc1ccccc1)c1n[nH]nc1-c1ccccc1O do in these assays?
Exocytosis inh: 0; Myeloid diff MLP: active; ABCB6 inh MLPCN: 112

What do the screens show for `CC(=NNC(=O)c1cccc(S(=O)(=O)N2CCOCC2)c1)c1ccccc1`?
Exocytosis inh: 9; Myeloid diff MLP: inactive; ABCB6 inh MLPCN: 96

How did CC(=O)N1c2ccc(S(=O)(=O)N(C)c3cc(C)ccc3C)cc2CC1C (centres undefined) do in these assays?
Exocytosis inh: -6; Myeloid diff MLP: inactive; ABCB6 inh MLPCN: 98

Results for CCOC(=O)C1CCN(CCC(=O)Nc2ccc(F)cc2)CC1 ?
Exocytosis inh: -2; ABCB6 inh MLPCN: 96

Results for CCOC(=O)N1CCN(C(=O)C2CCN(Cc3cccc(OCc4ccccc4)c3)CC2)CC1 ?
Exocytosis inh: 16; Myeloid diff MLP: inactive; ABCB6 inh MLPCN: 95

What do the screens show for `CCOc1ccc(NC(=O)c2cc3ccccc3cc2O)cc1`?
Exocytosis inh: -7; Myeloid diff MLP: inactive; ABCB6 inh MLPCN: 91

Results for CCn1c(SCC(=O)N/N=C/c2ccc(C)o2)nnc1-c1ccc(C)cc1 ?
Exocytosis inh: -2; Myeloid diff MLP: inactive; ABCB6 inh MLPCN: 107

What do the screens show for `COc1ccc2c(c1)CC/C(=C\Nc1ccc3c(c1)OCO3)C2=O`?
Exocytosis inh: 101*; Myeloid diff MLP: inactive; ABCB6 inh MLPCN: 100

How did C=Cc1ccc(Cn2c(C)c(C(=O)NCc3ccc4c(c3)OCCO4)sc2=O)cc1 do in these assays?
Exocytosis inh: 4; Myeloid diff MLP: inactive; ABCB6 inh MLPCN: 95

What do the screens show for `C[C@@H]1C=C(C(=O)N2CCN(C)CC2)O[C@H](OCc2ccc(CO)cc2)C1`?
Exocytosis inh: -1; Myeloid diff MLP: inactive; ABCB6 inh MLPCN: 102

Screening data: PubChem, NMMLSC
